High-throughput results from PubChem BioAssay.
ELG1 genotoxic: inducers of genotoxicity in HEK293T ELG1-luciferase cells; HEK293T ELG1-luciferase reporter, luminescence, 16 h; Potency, µM (doses to about 46 µM), without a hit: at the top dose activity change, positive = activation, hits mostly activators; 1.3% of 330,000 active; further: % of control where 0% means no effect; nearly all actives have a fitted effect of over 60% in size
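Step 1: seed 2,000 HEK293T ELG1-luciferase cells per well. Step 2: add compound or DMSO, incubate 16 hr at 37 °C. Step 3: ONE-Glo, 30 min at room temperature, read luminescence.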
NPC1 prom act: activates the NPC1 promoter; Huh7 NPC1 promoter luciferase reporter, 24 h; Potency, µM (highest dose often 9.22 µM), inactives show at the highest dose activation, usual class: activators; 2.4% of 320,000 active; AID 485313; further: % of control where 0% means no effect; nearly all actives have a fitted effect of over 60% in size
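Stably transfected Huh7 (NPC1 promoter→luciferase), 1500 cells/well in Opti-MEM + 10% FBS, 2 h settle, then compound 24 h at 37 °C. Luminescence after 10 min with Amplite reagent.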
Luc counter: counter-screen: inhibitors of Kinase-Glo firefly luciferase | Q27757 | Kinase-Glo luciferase, ATP luminescence, 8 min | Potency, µM (titrated, usually from 38.3 µM), inactives show at the highest dose activity change, negative = inhibition, actives largely listed as inhibitors | 0.28% of 200,000 active; further: on the % scale 0 is the no-effect control and ±100 the full control effect; nearly all actives have a fitted effect of over 60% in size
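Substrate mix (final 50 mM imidazole pH 7.2, 50 mM KCl, 7 mM MgCl2, 10 uM ATP, 0.01% Tween 20, 0.05% BSA) plus pin-tool compound, then Kinase-Glo detection mix; 8 min ambient, luminescence read.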
Rab9 promoter act: Rab9 promoter activation; Huh7 Rab9 promoter-luciferase reporter, luminescence, 24 h; Potency, µM (doses to about 9.22 µM), for inactives: at the highest dose activation, negative = inhibition, hits mostly activators; 2.8% of 320,000 active; further: % of control where 0% means no effect; nearly all actives have a fitted effect of over 60% in size
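Rab9 promoter-driven luciferase in stably transfected Huh7 cells; 1500 cells/well rested 2 h, exposed to compound in DMSO for 24 h at 37 °C, 5% CO2. Luminescence read 10 min after adding luciferase reagent at ambient temperature.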
FLuc modulator: inhibits or activates purified firefly luciferase, miR-21 counter-screen | P08659 | 6.9% of 360,000 active | AID 588342 | purified FLuc, Km substrates, luminescence inhibition | Potency, µM (series often up to 57.5 µM), for the others: at the highest dose activity change, negative = inhibition, hits mostly inhibitors;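 further: plate controls were vehicle for no effect and reference inhibitor for full effect; nearly all actives have a fitted effect of over 55% in size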
Target sequence (P08659 whole entry, looked up): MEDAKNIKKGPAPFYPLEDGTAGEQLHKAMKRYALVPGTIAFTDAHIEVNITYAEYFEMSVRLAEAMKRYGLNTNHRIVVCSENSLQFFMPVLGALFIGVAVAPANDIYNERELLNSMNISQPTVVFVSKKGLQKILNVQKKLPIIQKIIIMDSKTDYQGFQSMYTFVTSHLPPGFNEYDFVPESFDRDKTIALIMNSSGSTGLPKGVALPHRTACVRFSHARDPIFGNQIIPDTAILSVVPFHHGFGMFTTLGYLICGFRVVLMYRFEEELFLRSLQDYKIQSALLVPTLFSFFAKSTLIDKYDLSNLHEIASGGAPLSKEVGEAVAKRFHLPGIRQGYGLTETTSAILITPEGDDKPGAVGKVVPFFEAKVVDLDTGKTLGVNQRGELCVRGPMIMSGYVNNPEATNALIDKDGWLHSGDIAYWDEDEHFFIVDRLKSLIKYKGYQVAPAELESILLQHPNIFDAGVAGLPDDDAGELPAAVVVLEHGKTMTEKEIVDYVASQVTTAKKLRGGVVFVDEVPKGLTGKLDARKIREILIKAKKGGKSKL
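Purified P. pyralis luciferase, 10 nM final, with Km-level 10 uM D-luciferin and 10 uM ATP in 50 mM Tris acetate pH 7.5, 10 mM Mg acetate, 0.01% Tween-20, 0.05% BSA; 6-point qHTS titration about 60 µM downward; luminescence read.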
SMN2 splice up: enhancers of SMN2 splice variant expression; HEK293 SMN2-luciferase splicing reporter, luminescence, 30-36 h; Potency, µM (titrated, usually from 46.1 µM), inactives show top-dose activity change, positive = activation, actives largely listed as activators; 2.8% of 210,000 active; AID 1458; further: % of control where 0% means no effect; nearly all actives have a fitted effect of over 55% in size
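qHTS luciferase splicing reporter: luminescence rises when SMN2 exon 7 is included in transfected HEK293 cells. Compound exposure lasted 30-36 h at 37C, with 4.5 mM final sodium butyrate as control, followed by a ONE-Glo read.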
Active calls of the source: *; ? = inconclusive; . = not tested or not shown; [ ] = dose if it differs, or a comment. An excerpt weighted towards active compounds, which were near 7.3% of everything screened. The call rests on the fitted dose curve; in most records, active means well fitted curve in the direction sought with a large enough effect; inconclusive means small, poorly fitted or top-dose-only effect, or another doubt; inactive means no such curve, though single readings can be large; an effect the other way counts as inactive or inconclusive. Potency means the concentration at half of the fitted maximal effect.

SMILES	ELG1 genotoxic	NPC1 prom act	Luc counter	Rab9 promoter act	FLuc modulator	SMN2 splice up
CCN(CC)S(=O)(=O)c1ccc(C(=O)NC2=NCCS2)cc1	1.2%	-1.3%	.	1.7%	1.3%	.
CCOc1ccc(N2Nc3n[nH]c(N)c3N2)cc1	?	?	-2.7%	?	19µM*	?
CC(C)(C)NC(=O)CSc1nc(-c2ccc(F)cc2)cs1	?	3.55µM*	-5.2%	2µM*	6.75µM*	14.1µM*
O=C(CN1C(=O)S/C(=C/C=C/c2ccccc2)C1=O)Nc1ccc(C(=O)O)cc1	8.8%	-5.3%	-0.5%	-6.7%	4.78µM*	11.1%
O=c1[nH]c(Nc2nc3ccccc3o2)nc2c1CCCC2	?	0.316µM*	2.3%	0.316µM*	1.51µM*	3.55µM*
Clc1ccc(-n2nnc(-c3cccnc3Cl)n2)cc1Cl	10.3µM*	1µM*	.	1.12µM*	1.35µM*	.
O=C(Nc1nc2ccccc2[nH]1)c1ccc(Cl)c(S(=O)(=O)N2CCCC2)c1	7.2%	?	-4.7%	27.7%	12µM*	-18.7%
CCCCC(=O)Nc1cccc(-c2cn3ccccc3n2)c1	5.5%	29.7%	.	22.5%	12µM*	.
CC(C)(C)n1cnc2cc(NCc3ccccc3O)ccc21	16.6%	27.8%	.	7.5%	12µM*	.
O=C(O)C(=Cc1ccnc2ccccc12)C(=O)O	.	.	-1.4%[7.66 µM]	.	.	-4.8%[9.22 µM]
O=C(N/N=C/c1ccccn1)c1ccc(Cl)c(Cl)c1	20.6µM*	0.0%	.	2.0%	?	.
Cc1ccc(-c2cc(C(=O)N(Cc3ccc(C(C)(C)C)cc3)Cc3ccco3)no2)cc1	.	.	.	.	5.3%	.
CC1=C(C(=O)OC2CCCC2)C(c2ccccc2C(F)(F)F)CC(=O)N1 (configuration not stated)	.	.	.	.	-1.1%	-1.5%
CNS(=O)(=O)c1cccc(C(=O)OCc2csc(-c3ccccc3)n2)c1	5.1%	-4.6%	-4.8%	3.2%	?	-2.8%
Cc1c(/C=N\NC(=O)C2COc3ccccc3O2)c2ccccc2n1C (configuration not stated)	15.0%	-9.1%	1.7%	-27.4%	?	15.4%
O=C(O)c1ccc2cc(-c3ccc(O)c(C45CC6CC(CC(C6)C4)C5)c3)ccc2c1	.	.	-0.7%	.	.	-79.9%
CN(C)c1ccc(CNC(=O)c2cc3ccccn3n2)cc1	.	.	.	.	-17.3%	.
Cc1nc2ccc(NC(=O)Cc3ccccc3F)cc2s1	8.2µM*	2.82µM*	-17.6%	?	6.75µM*	11.2µM*
Cc1ccccc1Nc1nnc(-c2ccc(C)c(S(=O)(=O)NCC3CCCO3)c2)c2ccccc12 (configuration not stated)	.	.	.	.	1.5%	6.4%
CCC(=O)N1CCc2cc(S(=O)(=O)CCC(=O)Nc3ccc(Cl)c(C(F)(F)F)c3)ccc21	.	.	.	.	0.6%	15.0%
Cc1cc(NS(=O)(=O)c2ccc(NC(=O)COc3ccc(Cl)cc3Cl)cc2)no1	10.9%	-2.9%	.	-2.1%	?	.
O=C(CCc1nc2sc3c(c2c(=O)[nH]1)CCCC3)N1CCN(c2ccccc2)CC1	-2.7%	1.6%	.	-1.4%	0.3%	.
CC1Cc2ccccc2N1S(=O)(=O)c1nnc(NC(=O)c2ccccc2Br)s1 (configuration not stated)	.	.	.	.	-2.1%	.
CC(=O)c1cccc(S(=O)(=O)NCC2CCCCC2)c1	-0.1%	0.0005µM*	-2.6%	?	-1.2%	?
O=C1NC(=Nc2cccnc2)S/C1=C/c1ccc(F)cc1	2.8%	-3.7%	.	-5.7%	10.7µM*	.
CCOc1ccc2nc(SCC(=O)Nc3ccc4c(c3)OCCO4)[nH]c2c1	3.3%	0.9%	20.8%	-4.8%	16.9µM*	13.6%
CC(=O)Nc1cc(C(=O)OCC(=O)c2ccc(C)cc2)ccc1C	?	3.98µM*	0.6%	2.24µM*	6.01µM*	?
N#Cc1ccc(/C=C\c2nccc3c2[nH]c2ccccc23)cc1	6.3%	?	-0.2%	11.3%	?	-12.7%
c1ccc(-c2csc(Nc3ccccn3)n2)cc1	2.91µM*	2.24µM*	.	1.26µM*	1.35µM*	.
COc1ccc(OCC(=O)N/N=C(\C)c2cc3ccccc3o2)cc1	16.0%	17.4%	-8.8%	14.9%	1.51µM*	26.8%
